These results are taken from article PMC6212790, “How bacterial xenogeneic silencer rok distinguishes foreign from self DNA in its resident genome”.

In all, about 33,000 sequences were measured (“e-score”: median about -0.037, highest 2% from about 0.34 on). For the sample, the highest values were picked, then their nearest neighbours and some sequences at random.

The target in this experiment is T1, GST-Rok (full length) (Bacillus subtilis subsp. subtilis str. …, UniProt O34857 1-191).
T1 sequence: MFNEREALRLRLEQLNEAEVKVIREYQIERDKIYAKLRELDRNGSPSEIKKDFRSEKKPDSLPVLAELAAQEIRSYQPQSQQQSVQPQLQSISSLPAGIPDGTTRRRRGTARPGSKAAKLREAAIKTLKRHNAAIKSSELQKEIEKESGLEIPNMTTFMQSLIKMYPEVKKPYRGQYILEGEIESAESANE
Kind of experiment: protein binding microarray; Rok is a gene silencer of Bacillus subtilis; high values mean tight binding. Conditions: protein: recombinant; tags: GST (pTH5325, pDEST15-Magic modified); dsDNA, one strand shown. A digest of the protocol:
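Every oligonucleotide joins a 25-mer constant primer to a 35-mer variable part drawn from a de Bruijn sequence of order 10, so each non-palindromic 8-mer appears at least 32 times and each palindromic 8-mer 16 times. The preference for every 8-mer is reported as a unitless, rank-based enrichment score (E-score). This score spans 0.5 for the most favored 8-mer to −0.5 for the most disfavored.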
ATTAGATA: the binding signal was found to be 0.367 E-score. For GGTGTCGA the value was -0.128 E-score; for AACTACCA, 0.432 E-score; for ACGTGGGC, -0.0245 E-score. Then ATTTATTA, with 0.312 E-score; and GTACATAC, with 0.28 E-score. Then CATCTATC, with 0.289 E-score; and CAGACGAA, with -0.0357 E-score. On to CTTGTATA, for which the binding signal stood at 0.219 E-score.

Regarding CTATGTAA, the binding signal worked out at 0.185 E-score. For AGTGGTAG the value was 0.393 E-score. Then CGTTTGTC, with -0.0759 E-score; and AGATATTA, with 0.404 E-score; and CGTAAATA, with 0.343 E-score. Then ACGGTTGC, with -0.00987 E-score.

As to CAGATATA, the binding signal is 0.165 E-score. Then CCATGCTA, with 0.073 E-score; and GTACTATA, with 0.444 E-score; and AGCAAACC, with 0.0585 E-score. Then ATTTTCTC, with 0.264 E-score; and AGTACGCA, with 0.194 E-score. For GTCCCGCA, the binding signal is -0.196 E-score. For AATTTCGA the value was 0.352 E-score; for ACGTTAAG, -0.0138 E-score; for AATTAGTG, 0.322 E-score. AATAAGGC: the binding signal came to -0.0153 E-score. For CATGTAGC the value was 0.384 E-score; for CGTTCGGA, -0.107 E-score. GACATATA: the binding signal came to 0.277 E-score. For GAACTACC the value was 0.338 E-score; for GTATTATA, 0.35 E-score; for AGCGAGCA, -0.18 E-score. For CCTAACTA the value was 0.26 E-score; for ACTATTGA, 0.288 E-score; for GTAAACTA, 0.351 E-score. For the sequence GATTGCAA, the binding signal was 0.0926 E-score. Take CTGGTAGA: the binding signal was found to be 0.335 E-score.

Turning to CCTAGATA, the binding signal came out at 0.101 E-score. Then TGTATTAA, with 0.241 E-score. For CATATTAC the value was 0.289 E-score; for ATAAAGAA, -0.0956 E-score; for CACAACCG, 0.019 E-score. On to AACTGTTC, for which the binding signal was 0.004 E-score. Take CAATCTAC: the binding signal turned out to be 0.365 E-score. For AGGAATTC the value was -0.159 E-score. Then CTAGATAG, with 0.346 E-score; and AGAAACTA, with 0.412 E-score; and GAACCGAC, with -0.0645 E-score. For ATCTACGG the value was 0.158 E-score; for GAAAACTC, -0.114 E-score; for AATAGTTG, 0.313 E-score.

For the sequence CCGGTAGA, the binding signal was 0.229 E-score. On to AAATATAA, for which the binding signal is 0.253 E-score.

TAAGAGCA: the binding signal is -0.127 E-score. For GAGATATC the value was 0.181 E-score; for ATATCTAC, 0.393 E-score; for CATTTTAA, 0.0564 E-score. Then CAGAAATA, with 0.303 E-score. For ATATTAAG the value was 0.275 E-score; for CAATCTAG, 0.285 E-score.

GGAAACTA: the binding signal was determined as 0.362 E-score. For CTAGTTGC the value was 0.281 E-score; for CAGTACGA, -0.048 E-score; for GAATATAC, 0.306 E-score. For CATAGGGA the value was -0.158 E-score; for GGTAGTAA, 0.335 E-score; for ATGCGAGA, 0.00939 E-score. For the sequence AGGTGCCA, the binding signal is -0.0282 E-score. Then ATTGATTC, with 0.127 E-score. In the case of GCTGTAAA, the binding signal was 0.151 E-score. Turning to TAATATCA, the binding signal came to 0.338 E-score. For AACGAATT the value was 0.325 E-score; for GCATACTA, 0.325 E-score; for AATTGTGG, -0.0645 E-score.

Take GGAATCTA: the binding signal amounted to 0.363 E-score. For CCTGGTCA the value was -0.133 E-score; for CGTATATC, 0.196 E-score. Take GTTTAGTA: the binding signal stood at 0.272 E-score. For AGTTACTA the value was 0.345 E-score; for AATACTCG, 0.085 E-score. Turning to CCGTACCG, the binding signal stood at -0.185 E-score. Then ATTCTATA, with 0.247 E-score; and ACTACTTC, with 0.193 E-score; and CAACTACG, with 0.12 E-score.

In the case of ACAGTGTC, the binding signal is 0.114 E-score.

For CTGTATAC, the binding signal turned out to be 0.216 E-score. Then AATACCTA, with 0.267 E-score; and CCGGTCAC, with -0.153 E-score. For CATAGTAG the value was 0.0836 E-score; for GAGAACAA, -0.119 E-score. For GACAAATC the value was -0.0534 E-score; for TCGAAGCA, -0.0477 E-score. For ACTAAATA, the binding signal came out at 0.3 E-score. Then ATAATTTA, with 0.397 E-score; and GATTATAC, with 0.217 E-score. As to CCCAGTAG, the binding signal is 0.151 E-score. Then CGCTTTTC, with 0.046 E-score; and TATATTGA, with 0.278 E-score; and TAAAACAA, with 0.203 E-score. Then AAATAGTA, with 0.42 E-score; and CTAACTAC, with 0.397 E-score; and TGATGTAA, with 0.134 E-score. With GGTCGCAA, the binding signal was found to be 0.0661 E-score. Then CTGGCAGA, with -0.0653 E-score.

Consider ATCAGAGC, for which the binding signal amounted to -0.105 E-score. With GACTACTA, the binding signal came out at 0.34 E-score. For AAACGTCT the value was -0.171 E-score; for AAGACGTA, 0.132 E-score; for ATGATATA, 0.389 E-score.

As to GCAGATAC, the binding signal is 0.0143 E-score. Then ATTATCTA, with 0.412 E-score. In the case of GGAATCAA, the binding signal came out at 0.103 E-score. Take AAATAGAC: the binding signal came to 0.0132 E-score. As to CACGCTTA, the binding signal is -0.0251 E-score.

Regarding ACTATACG, the binding signal was found to be 0.0122 E-score.

For TAATTAAA, the binding signal came to 0.259 E-score. Then GGTACAAC, with -0.0759 E-score; and CCTATATC, with 0.00873 E-score. As for CACTAGTA, the binding signal amounted to 0.205 E-score. For ATCGATAG the value was 0.361 E-score; for ATATTTTC, 0.326 E-score; for ACGCGAAA, -0.0244 E-score. Then GTAAACAA, with 0.0786 E-score. Regarding ACTAGTCG, the binding signal stood at 0.292 E-score. For TAGGTTCA the value was 0.128 E-score; for ACATAGAC, 0.0568 E-score; for CTAGATGA, 0.0637 E-score. As to TAGTTACA, the binding signal was 0.349 E-score.

As to GTAAACGA, the binding signal is -0.0497 E-score. In the case of TAGTTATA, the binding signal was found to be 0.382 E-score.

For the sequence GAGTAATA, the binding signal worked out at 0.318 E-score.

For the sequence AGGGAATC, the binding signal amounted to 0.0103 E-score. In the case of GGGTAAAA, the binding signal was found to be 0.184 E-score. Then CAGGTGCA, with -0.198 E-score. Consider AAAATAGC, for which the binding signal is 0.179 E-score. Regarding CATGATCC, the binding signal is 0.0194 E-score. For GGAATGTA the value was 0.103 E-score; for AAATCTAA, 0.157 E-score. Then CTACTAAA, with 0.357 E-score; and AGTACTTA, with 0.349 E-score; and ATACGGTG, with 0.0458 E-score.

Take CTTACTCA: the binding signal turned out to be -0.0171 E-score. For ATTACTAC the value was 0.355 E-score; for AAACTACT, 0.484 E-score. Then ACTATTAA, with 0.289 E-score; and GGAGCAAC, with -0.104 E-score. For CGTTTTAA the value was 0.191 E-score.

With AGAATAAG, the binding signal was determined as 0.105 E-score. Then ACGGTACG, with -0.0886 E-score; and CATGGTCA, with -0.1 E-score; and ACTTTTAC, with 0.224 E-score. Then GAATTATA, with 0.326 E-score; and ATATGTTA, with 0.395 E-score. For AATTTAAG the value was 0.18 E-score; for ACCTTCAG, -0.119 E-score; for GTAATACA, 0.247 E-score.

As for CAAATATG, the binding signal was 0.194 E-score. Then ATTACTGG, with -0.0684 E-score; and CAGTAGAG, with 0.142 E-score. For AAGCCAGC the value was -0.00201 E-score; for CTTATGTA, 0.111 E-score. Then ACTATATC, with 0.331 E-score. On to TCTACTAA, for which the binding signal was found to be 0.353 E-score. Then CAGTGCGG, with -0.0903 E-score; and CCTAGTCG, with -0.13 E-score. For CATTATAC, the binding signal was determined as 0.265 E-score. Then AAACTATC, with 0.412 E-score. For CGTGGCTC the value was -0.0956 E-score.

Take AAGTGAGC: the binding signal came out at -0.093 E-score. For GCAACCAC the value was 0.0207 E-score; for ACGGTTAG, -0.0112 E-score; for GTTACATA, 0.212 E-score.
